Results: PubChem BioAssay
Results filed as inconclusive are left out. Activity calls are given as the source filed them.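 How the source made its calls, unless noted: active means normalized viability below 100% at a tested concentration; inactive means the rest.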

What was measured:
[1] = P. berghei load reduction in hepatocytes – cell-based, HepG2, luciferase luminescence, HepG2 viability, primary screen (AID 624349; in the data active means parasite load remaining mostly below about 12%, no sharp cut-off; inactive means mostly above about 10%;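 further: 100% = mean of DMSO negative control wells on the same plate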); conditions: P. berghei liver stage in HepG2, luciferase luminescence, concentration not given here; parasite load remaining: stronger effect = lower value; viability: measured here: HepG2 viability without parasites
[2] = EMT-state selective cytotoxicity in co-culture – imaging, PC-3E GFP, TEM4-18 mCherry, primary screen (AID 1345086;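 active means compounds killing one labelled cell type while sparing the other, by normalised counts and ratio limits, not self-fluorescent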;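 on all read-outs here: cells exposed to compound for 72 h before imaging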;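 on red/green cell ratio (normalised): normalised mesenchymal count divided by normalised epithelial count so high means epithelial killing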); conditions: PC-3E GFP / TEM4-18 mCherry co-culture, imaging cell counts, at 1 µM; for red/green cell ratio (normalised): actives lie on both sides, counts scaled to control wells, 1 = unselective
[3] = viability loss in pontine glioma line – cell-based, SU-DIPG-XVII, MIPE5.0, CellTiter-Glo, qHTS, dose response (AID 1347060; cut-off not given, nearly all actives have AC50 up to about 26 µM;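 on AC50: cells exposed to compound for 48 hours before viability readout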); conditions: CellTiter-Glo ATP luminescence
[4] = viability loss in pontine glioma line – cell-based, JHH-DIPG-1, MIPE4.0, CellTiter-Glo, qHTS, dose response (AID 1347062; cut-off not given, nearly all actives have AC50 up to about 27 µM); conditions: JHH-DIPG-1 viability, CellTiter-Glo ATP luminescence
[5] = viability loss in pontine glioma line – cell-based, SU-DIPG-XXV, MIPE5.0, CellTiter-Glo, qHTS, dose response (AID 1347065; cut-off not given, nearly all actives have AC50 up to about 26 µM;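 further: cells exposed to compound for 48 hours before ATP readout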); conditions: CellTiter-Glo ATP luminescence
[6] = growth inhibition of DIPG cells – cell-based, MIPE4.0 library, CellTiter-Glo luminescence, qHTS (AID 1347066; cut-off not given, nearly all actives have AC50 up to about 30 µM;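 further: cells exposed to compound for 48 hours before readout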); conditions: SU-DIPG-VI viability, CellTiter-Glo ATP luminescence
[7] = JHH-DIPG-1 glioma cell viability, MIPE5.0 library, CellTiter-Glo luminescence, qHTS (AID 1347067; cut-off not given, nearly all actives have AC50 up to about 26 µM;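 further: cells exposed to compound for 48 hours before readout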); conditions: JHH-DIPG-1 glioma viability, CellTiter-Glo ATP luminescence
[8] = growth inhibition of DIPG cells – cell-based, MIPE5.0 library, qHTS (AID 1347068; cut-off not given, nearly all actives have IC50 up to about 30 µM); conditions: SU-DIPG-XXV viability
[9] = viability loss with induced miR-34 in A549 – imaging, A549 dox-inducible miR-34, nuclei and caspase counts, primary screen (AID 1347080;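 active means compounds whose cell count with miR-34 switched on is under 0.7 times the count with it off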); conditions: A549 miR-34 inducible, Hoechst nuclei count, 48 h
[10] = drug combination growth inhibition, ovarian cancer – cell-based, oncology-focused library, rucaparib conditional, profiling panel (AID 1508598); conditions: patient-derived ovarian cancer cells, CellTiter-Glo viability, 144 h, stronger effect = lower value
[11] = molecular target: NAD(+) hydrolase SARM1 (Homo sapiens) (UniProt Q6SZW1); assay: blocking NAD cleavage by SARM1 SAM-TIR – cell lysate, NAD-Glo luminescence (AID 1508614;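 active means compound whose remaining NAD level is above about 45 nM, limit read from the data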); conditions: SAM-TIR HEK293T lysate NADase, at 1 µM, stronger effect = higher value
[12] = molecular target: Mitogen-activated protein kinase 7 (Homo sapiens) (UniProt Q13164); assay: Gal4-ERK5 driven luciferase induction – cell-based, HTS, primary screen (AID 1508626;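 active means luciferase signal above three times the same-plate solvent-only control wells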;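 further: luciferase driven by Gal4-ERK5 fusion binding five Gal4 sites before minimal TATA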); conditions: HeLa Gal4-ERK5 transactivation, 18 h, at 5 µM, stronger effect = higher value
[13] = viability loss in pontine glioma line – cell-based, SU-DIPG-IV, MIPE4.0, CellTiter-Glo, qHTS, dose response (AID 1347063; cut-off not given, nearly all actives have AC50 up to about 30 µM;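 further: compound exposure lasted 48 hours before the viability readout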); conditions: CellTiter-Glo ATP luminescence
[14] = viability loss in pontine glioma line – cell-based, SU-DIPG-XIII, MIPE5.0, CellTiter-Glo, qHTS, dose response (AID 1347064; cut-off not given, nearly all actives have AC50 up to about 23 µM); conditions: CellTiter-Glo ATP luminescence
[15] = measured here: epithelial PC-3E GFP cell survival
[16] = measured here: mesenchymal TEM4-18 mCherry cell survival

Mitogen-activated protein kinase 7 (Homo sapiens), sequence (Q13164 whole entry, looked up, the tested form may be a part): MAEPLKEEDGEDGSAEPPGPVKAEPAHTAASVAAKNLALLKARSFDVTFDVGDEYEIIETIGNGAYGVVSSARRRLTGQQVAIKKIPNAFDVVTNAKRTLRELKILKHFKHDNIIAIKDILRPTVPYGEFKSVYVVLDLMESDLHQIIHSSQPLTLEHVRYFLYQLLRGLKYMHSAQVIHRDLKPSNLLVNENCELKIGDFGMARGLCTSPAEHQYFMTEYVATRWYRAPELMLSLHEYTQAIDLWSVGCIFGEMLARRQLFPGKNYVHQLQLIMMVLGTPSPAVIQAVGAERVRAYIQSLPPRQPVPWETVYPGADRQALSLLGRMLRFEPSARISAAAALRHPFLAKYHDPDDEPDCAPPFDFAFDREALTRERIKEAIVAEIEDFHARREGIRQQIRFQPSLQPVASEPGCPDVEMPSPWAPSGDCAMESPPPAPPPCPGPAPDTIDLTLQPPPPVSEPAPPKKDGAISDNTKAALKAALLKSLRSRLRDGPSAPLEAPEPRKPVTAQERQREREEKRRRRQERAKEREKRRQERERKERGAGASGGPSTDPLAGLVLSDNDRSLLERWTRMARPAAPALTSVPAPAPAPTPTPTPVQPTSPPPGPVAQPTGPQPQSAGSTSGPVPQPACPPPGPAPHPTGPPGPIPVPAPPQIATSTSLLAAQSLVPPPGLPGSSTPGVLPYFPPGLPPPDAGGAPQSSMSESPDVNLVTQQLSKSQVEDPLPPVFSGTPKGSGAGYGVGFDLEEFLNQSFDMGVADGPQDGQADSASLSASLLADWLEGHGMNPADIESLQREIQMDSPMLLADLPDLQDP
NAD(+) hydrolase SARM1 (Homo sapiens), sequence (Q6SZW1 whole entry, looked up, the tested form may be a part): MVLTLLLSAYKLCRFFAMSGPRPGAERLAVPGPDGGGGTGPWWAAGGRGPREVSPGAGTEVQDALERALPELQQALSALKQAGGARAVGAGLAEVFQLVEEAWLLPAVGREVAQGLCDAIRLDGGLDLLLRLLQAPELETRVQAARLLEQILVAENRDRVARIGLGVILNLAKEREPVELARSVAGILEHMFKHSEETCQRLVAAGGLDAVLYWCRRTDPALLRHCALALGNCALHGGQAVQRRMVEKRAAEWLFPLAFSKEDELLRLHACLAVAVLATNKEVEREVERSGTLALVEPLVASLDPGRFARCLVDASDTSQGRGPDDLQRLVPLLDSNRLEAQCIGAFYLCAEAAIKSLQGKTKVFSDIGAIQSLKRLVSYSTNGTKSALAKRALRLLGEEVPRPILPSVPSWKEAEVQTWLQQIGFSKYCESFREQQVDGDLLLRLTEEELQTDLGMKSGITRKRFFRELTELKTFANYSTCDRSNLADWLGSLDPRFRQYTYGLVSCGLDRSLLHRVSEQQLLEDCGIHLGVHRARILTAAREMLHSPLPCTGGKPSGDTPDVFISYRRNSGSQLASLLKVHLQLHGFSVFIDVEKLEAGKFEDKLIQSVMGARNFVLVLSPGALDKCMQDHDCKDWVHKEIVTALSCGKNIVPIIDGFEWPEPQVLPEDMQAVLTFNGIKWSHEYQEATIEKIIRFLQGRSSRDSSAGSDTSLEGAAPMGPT

Nc1nc(F)nc2c1ncn2[C@@H]1O[C@H](COP(=O)(O)O)[C@@H](O)[C@@H]1O
inactive: parasite load remaining [1] 22.2% | red/green cell ratio (normalised) [2] 1.06 | outcome [4] | outcome [5] | outcome [6] | outcome [7] | outcome [8] | fold change ([9]; stronger effect = lower value, cell number ratio, induced over uninduced) 1.07 | viability ([10]; at 0.000305 µM, OCI-C5x cells, with rucaparib 10 µM, 100% = cells with rucaparib alone) 107% | viability ([10]; at 0.000305 µM, OCI-C5x cells, without rucaparib) 110% | viability ([10]; at 0.000305 µM, OCI-P5x cells, with rucaparib 20 µM, 100% = cells with rucaparib alone) 111% | viability ([10]; at 0.000305 µM, OCI-P5x cells, without rucaparib) 109% | viability ([10]; at 0.00122 µM, OCI-C5x cells, with rucaparib 10 µM, 100% = cells with rucaparib alone) 107% | viability ([10]; at 0.00122 µM, OCI-C5x cells, without rucaparib) 109% | viability ([10]; at 0.00122 µM, OCI-P5x cells, with rucaparib 20 µM, 100% = cells with rucaparib alone) 106% | viability ([10]; at 0.00122 µM, OCI-P5x cells, without rucaparib) 109% | viability ([10]; at 0.00488 µM, OCI-C5x cells, with rucaparib 10 µM, 100% = cells with rucaparib alone) 105% | viability ([10]; at 0.00488 µM, OCI-C5x cells, without rucaparib) 111% | viability ([10]; at 0.00488 µM, OCI-P5x cells, with rucaparib 20 µM, 100% = cells with rucaparib alone) 107% | viability ([10]; at 0.00488 µM, OCI-P5x cells, without rucaparib) 110% | viability ([10]; at 0.0195 µM, OCI-C5x cells, without rucaparib) 111% | viability ([10]; at 0.0195 µM, OCI-P5x cells, with rucaparib 20 µM, 100% = cells with rucaparib alone) 109% | viability ([10]; at 0.0195 µM, OCI-P5x cells, without rucaparib) 108% | viability ([10]; at 0.0781 µM, OCI-C5x cells, with rucaparib 10 µM, 100% = cells with rucaparib alone) 101% | viability ([10]; at 0.0781 µM, OCI-C5x cells, without rucaparib) 112% | viability ([10]; at 0.0781 µM, OCI-P5x cells, with rucaparib 20 µM, 100% = cells with rucaparib alone) 109% | viability ([10]; at 0.0781 µM, OCI-P5x cells, without rucaparib) 110% | viability ([10]; at 0.313 µM, OCI-P5x cells, with rucaparib 20 µM, 100% = cells with rucaparib alone) 106% | viability ([10]; at 0.313 µM, OCI-P5x cells, without rucaparib) 107% | viability ([10]; at 1.25 µM, OCI-P5x cells, with rucaparib 20 µM, 100% = cells with rucaparib alone) 114% | viability ([10]; at 1.25 µM, OCI-P5x cells, without rucaparib) 111% | viability ([10]; at 5 µM, OCI-P5x cells, with rucaparib 20 µM, 100% = cells with rucaparib alone) 106% | remaining NAD [11] 10 nM | luciferase signal [12] 52 AU
active: AC50 [3] 18.6 µM | viability ([10]; at 0.0195 µM, OCI-C5x cells, with rucaparib 10 µM, 100% = cells with rucaparib alone) 97% | viability ([10]; at 0.313 µM, OCI-C5x cells, with rucaparib 10 µM, 100% = cells with rucaparib alone) 87.1% | viability ([10]; at 0.313 µM, OCI-C5x cells, without rucaparib) 98.3% | viability ([10]; at 1.25 µM, OCI-C5x cells, with rucaparib 10 µM, 100% = cells with rucaparib alone) 82.9% | viability ([10]; at 1.25 µM, OCI-C5x cells, without rucaparib) 78% | viability ([10]; at 5 µM, OCI-C5x cells, with rucaparib 10 µM, 100% = cells with rucaparib alone) 58.5% | viability ([10]; at 5 µM, OCI-C5x cells, without rucaparib) 59.8% | viability ([10]; at 5 µM, OCI-P5x cells, without rucaparib) 78.1%
1.01: fold change ([9]; measured here: relative caspase fold change +Dox/-Dox)
0.92: normalised cell number [2, 16]
1570: cell count ([9]; measured here: total cells with miR-34 induction, stronger effect = lower value)
105%: viability [1]
1470: cell count ([9]; measured here: total cells without miR-34 induction)
0.86: normalised cell number [2, 15]

O=c1ccn([C@@H]2O[C@H](CO)[C@@H](O)[C@H]2O)c(=O)[nH]1
inactive: red/green cell ratio (normalised) [2] 0.9 | outcome [3] | outcome [4] | outcome [13] | outcome [14] | outcome [5] | outcome [6] | outcome [8]
1: normalised cell number [2, 15]
0.9: normalised cell number [2, 16]
